Assay results taken from the supplement of paper PMC7057948, “A genome-wide approach for identification and characterisation of metabolite-inducible systems” (Nature Communications, 2020).

These molecules were tested on PhhR/P_H16_RS18365 L-phenylalanine biosensor (pEH137) (assay: relative induction of RFP reporter vs primary effector; higher = stronger activation). Settings: inducer concentration 5 mM; 6 h; Cupriavidus necator H16; minimal medium + 0.4% gluconate.
Procedure: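 Orthogonality screen of 21 primary inducers against 21 transcription factor/inducible promoter–mRFP biosensors in C. necator H16 in minimal medium, robotic 96-well format, 5 mM inducer, 30 °C. OD-normalised RFP fluorescence was read 6 h later and expressed as relative induction (%) = 100 × (FL compound − FL uninduced)/(FL primary inducer − FL uninduced); mean of n=4. Cognate pairs (100% by definition) omitted.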
With `O=C(O)C1CCCCC1` [cyclohexane-1-carboxylate] the “relative induction of RFP reporter” value was -0.0509%.
With `Nc1ccccc1C(=O)C[C@H](N)C(=O)O` [L-kynurenine] the “relative induction of RFP reporter” value was -0.316%.
`C=C(CC(=O)O)C(=O)O` [itaconate] was tested, and the “relative induction of RFP reporter” value was -0.415%.
In the case of `O=C(O)CS(=O)(=O)O` [sulfonatoacetate], the “relative induction of RFP reporter” value is reported as -0.174%.
`NCCC(=O)O` [β-alanine] was tested, and the “relative induction of RFP reporter” value was -0.6%.
In the case of `O=c1[nH]c(=O)c2nc[nH]c2[nH]1` [xanthine], the “relative induction of RFP reporter” value is reported as -0.134%.
`O=C(O)c1ccccc1O` [salicylate] was tested, and the “relative induction of RFP reporter” value was -0.155%.
For `OC1OC[C@H](O)[C@H](O)[C@H]1O` (mixture of isomers) [L-arabinose], the “relative induction of RFP reporter” value was -0.00622%.
For `O=C(O)CCO` [3-hydroxypropanoate], the “relative induction of RFP reporter” value was -0.273%.
With `N[C@@H](Cc1ccc(O)cc1)C(=O)O` [L-tyrosine] the “relative induction of RFP reporter” value was -0.541%.
`C=CC(=O)O` [acrylate] was tested, and the “relative induction of RFP reporter” value was -0.318%.
In the case of `O=C(O)c1ccc(O)c(O)c1` [3,4-dihydroxybenzoate], the “relative induction of RFP reporter” value is reported as -0.638%.
For `O=CO` [formate], the “relative induction of RFP reporter” value was -0.0153%.
In the case of `O=C(O)C(O)C(O)C(=O)O` (configuration not stated) [tartrate], the “relative induction of RFP reporter” value is reported as 0.258%.
With `O=C(O)C(=O)c1ccccc1` [phenylglyoxylate] the “relative induction of RFP reporter” value was -0.366%.
With `O=C(O)c1ccccc1` [benzoate] the “relative induction of RFP reporter” value was -0.383%.
`CC(=O)C(C)O` (configuration not stated) [acetoin] was tested, and the “relative induction of RFP reporter” value was -0.273%.
